The text below walks through data of PubChem BioAssay (NCATS).

Structures are written as SMILES. The source made the active and inactive calls. Unless noted, no rule for the calls is given here.

Assay [1] deals with T1, Hexokinase-4 (Homo sapiens) + Glucokinase regulatory protein (Homo sapiens) (UniProt P35557+Q14397). The assay can be described thus: qHTS assay for inhibitors of recombinant human GCK-GKRP interaction: Diaphorase-coupled assay (AID 743205; active = well fitted curve in the direction sought with a large enough effect; an effect the other way counts as inactive or inconclusive). Put shortly: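 Compounds pre-incubated 20 min with substrate, then 10 nM GST-GCK with 10 nM FLAG-GKRP added. GCK activity coupled via G6PDH and diaphorase to resorufin (5 mM glucose, 0.4 mM ATP, 0.15 mM NADP+, pH 7.6), read kinetically over 30 minutes at Ex 525/Em 590 nm.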

For assay [2], the target named is T1, Hexokinase-4 (Homo sapiens) + Glucokinase regulatory protein (Homo sapiens). The assay is described as follows: qHTS assay for inhibitors of recombinant human GCK-GKRP interaction: ADP-Glo assay (AID 743206; active = well fitted curve in the direction sought with a large enough effect; an effect the other way counts as inactive or inconclusive;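 also: plate controls were DMSO plus enzyme for no effect and no enzyme for full effect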). Put shortly: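 Pin-transferred compounds meet a 15 nM GST-GCK/15 nM FLAG-GKRP/2 uM S6P mix (dispense concentrations). ATP is then added to 0.4 mM final with 5 mM glucose, and the reaction runs 60 min at room temperature. ADP is quantified luminescently.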
For orientation: In qHTS, concentration-response curves come from the screen itself.

A short description of assay [3]: qHTS profiling of the MIPE4 collection as inhibitors of Plasmodium falciparum (3D7) proliferation (AID 743344).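 Also: scaled between DMSO vehicle wells and 0.29 µM artemisinin as full inhibition.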 The conditions noted are these: P. falciparum 3D7 in erythrocytes, SYBR Green DNA fluorescence, 72 h; at 28.5 µM (top of the series) unless noted. Put shortly: (§1)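 Parasite DNA was quantified by SYBR Green I fluorescence (ex 485, em 535 nm) after overnight lysis in saponin/Triton buffer at room temperature. Cultures at 0.3% parasitemia and 2.5% hematocrit were first exposed to compound for 72 h at 37 C; signals were normalised to artemisinin (0.29 uM) and vehicle wells.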

A short description of assay [4]: qHTS profiling of the MIPE4 collection as inhibitors of Plasmodium falciparum (DD2) proliferation (AID 743345). The settings on record: P. falciparum Dd2 in erythrocytes, SYBR Green DNA, 72 h; at 28.5 µM (top of the series) unless noted. Put shortly: as §1
A short description of assay [5]: qHTS profiling of the MIPE4 collection as inhibitors of Plasmodium falciparum (DD2) proliferation (Rep 2) (AID 743346). The conditions noted are these: P. falciparum Dd2 in erythrocytes, SYBR Green DNA, 72 h; at 28.5 µM (top of the series) unless noted. Put shortly:
as §1

Assay [6] is described as follows: High-throughput drug toxicity screening in the BPDCN cell line Gen2.2 (AID 1224824).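 Also: cells exposed to compounds for 48 h before reading.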 The conditions noted are these: Gen2.2 BPDCN cells; at 45.8 µM (top of the series) unless noted. The method in brief: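 Gen2.2 cells, 500 per well in phenol red-free RPMI with 10% FBS, exposed to compounds 48 h at 37 C, 5% CO2; viability by CellTiter-Glo luminescence. Percent activity scaled to DMSO (100%) and 9.2 uM bortezomib final (0%).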

The nature of assay [7]: High-throughput drug toxicity screening in the BPDCN cell line Cal-1 (AID 1224825). The conditions noted are these: Cal-1 BPDCN cell viability, qHTS; at 45.8 µM (top of the series) unless noted. The method in brief: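 Viability of the BPDCN line Cal-1 is measured as ATP-based luminescence (CellTiter-Glo) following 48 h incubation with compounds. Percent activity uses DMSO-treated wells as 100% and 9.2 uM bortezomib as 0%.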

The nature of assay [8]: qHTS assay for measurement of the activity of small molecule inhibitors on Zika virus induced Caspase-3 activity in human astrocytoma cells (AID 1224859; active = well fitted curve in the direction sought with a large enough effect; an effect the other way counts as inactive or inconclusive;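 also: plate controls were ZIKV-infected untreated cells for no effect and uninfected cells for full effect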). Put shortly:
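In SNB-19 cells plated at 250 cells/well and grown 16-20 h, compounds were applied 1 h before ZIKV (2 FFU/cell). Six hours later caspase-3/7 luminescence was recorded.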

A short description of assay [9]: qHTS profiling of the MIPE4 collection as inhibitors of Plasmodium falciparum (HB3) proliferation (AID 743347).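 Also: plate controls were DMSO vehicle wells for no effect and artemisinin wells for full effect.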 The conditions noted are these: P. falciparum HB3 in erythrocytes, SYBR Green DNA, 72 h; at 28.5 µM (top of the series) unless noted. Put shortly: as §1
Assay [10] can be described thus: qHTS profiling for inhibitors of Plasmodium falciparum (DD2) proliferation (AID 743323). The conditions noted are these: lower = more inhibition; at 28.7 µM (top of the series). The method in brief: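 SYBR Green fluorescence (ex 485, em 535 nm) of lysed cultures gives parasite DNA content; wells normalized to artemisinin (0.29 uM) and DMSO controls. Infected red cells: 0.3% parasitemia, 2.5% hematocrit, 72 h, 37 C.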

Assay [11] is described as follows: qHTS profiling for inhibitors of Plasmodium falciparum (HB3) proliferation (AID 743324; active = well fitted curve in the direction sought with a large enough effect; an effect the other way counts as inactive or inconclusive;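 also: 100% = DMSO vehicle wells and 0% = artemisinin-treated control wells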). The conditions noted are these: Plasmodium falciparum HB3 blood-stage proliferation; at 28.7 µM (top of the series). Put shortly: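 SYBR Green fluorescence (485 ex/535 em) of lysed cultures, incubated overnight at room temperature in the dark, quantifies parasite DNA. Infected erythrocytes at 0.3% parasitemia and 2.5% hematocrit were exposed 72 h; values normalized to DMSO and 0.29 uM artemisinin controls.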

T1 sequence (P35557 whole entry, looked up): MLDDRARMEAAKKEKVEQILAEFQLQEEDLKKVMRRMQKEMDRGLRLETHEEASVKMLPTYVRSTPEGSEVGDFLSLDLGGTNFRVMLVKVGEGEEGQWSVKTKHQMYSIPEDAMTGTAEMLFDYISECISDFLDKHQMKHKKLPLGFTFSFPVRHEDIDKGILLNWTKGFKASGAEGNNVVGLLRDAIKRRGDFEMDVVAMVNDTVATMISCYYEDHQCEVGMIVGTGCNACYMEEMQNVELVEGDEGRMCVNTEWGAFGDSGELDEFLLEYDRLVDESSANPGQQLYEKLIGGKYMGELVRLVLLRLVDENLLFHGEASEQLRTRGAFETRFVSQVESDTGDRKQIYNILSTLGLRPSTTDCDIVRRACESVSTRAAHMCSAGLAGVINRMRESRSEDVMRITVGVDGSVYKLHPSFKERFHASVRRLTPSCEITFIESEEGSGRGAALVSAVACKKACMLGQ
T1 sequence (Q14397 whole entry, looked up): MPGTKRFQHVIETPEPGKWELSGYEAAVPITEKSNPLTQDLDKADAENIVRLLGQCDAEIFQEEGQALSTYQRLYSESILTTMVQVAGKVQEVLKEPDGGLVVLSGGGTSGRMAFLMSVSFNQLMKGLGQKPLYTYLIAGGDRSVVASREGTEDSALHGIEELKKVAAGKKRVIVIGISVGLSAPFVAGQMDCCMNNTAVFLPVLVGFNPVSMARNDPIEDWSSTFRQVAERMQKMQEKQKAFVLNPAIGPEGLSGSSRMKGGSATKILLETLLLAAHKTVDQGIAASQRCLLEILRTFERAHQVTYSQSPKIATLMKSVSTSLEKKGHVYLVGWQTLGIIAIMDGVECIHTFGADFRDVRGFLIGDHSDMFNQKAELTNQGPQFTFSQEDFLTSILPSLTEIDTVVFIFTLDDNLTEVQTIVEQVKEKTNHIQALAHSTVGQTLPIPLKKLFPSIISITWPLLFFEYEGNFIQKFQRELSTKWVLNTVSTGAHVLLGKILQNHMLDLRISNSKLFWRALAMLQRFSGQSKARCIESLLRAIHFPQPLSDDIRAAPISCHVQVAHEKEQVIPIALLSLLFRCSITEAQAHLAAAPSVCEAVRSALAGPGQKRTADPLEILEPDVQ

With `Clc1ccc(C(c2ccc(Cl)cc2)n2cc[n+](CC(OCc3ccc(Cl)cc3Cl)c3ccc(Cl)cc3Cl)c2)cc1` (configuration not stated), the result in assay [1] and in assay [2] was inactive. Further, the parasite growth, % of DMSO control in assay [3] amounted to 6.19%. In [4], the parasite growth remaining, % of DMSO control (lower = more inhibition) was 5.85%. This compound yielded a parasite growth, % of control (lower = inhibition) in assay [5] of 17.2%. Further, the cell viability, % of control (lower = more cytotoxic) in [6] amounted to 1.6%. In addition, the viability (% of control) in [7] amounted to 3.49%. In assay [8], the Potency entry is “inactive”.
As for `O=c1c(-c2ccc(O)cc2)coc2cc(O[C@@H]3O[C@H](CO)[C@H](O)[C@H](O)[C@H]3O)ccc12`, in [3], the parasite growth, % of DMSO control was determined as 91.8%. Further, the parasite growth remaining, % of DMSO control (lower = more inhibition) in assay [4] was 97.7%. The compound also registered a parasite growth, % of control (lower = inhibition) in [5] of 85.3%. This compound yielded a growth, % of control in assay [9] of 104%. Also, the cell viability, % of control (lower = more cytotoxic) in assay [6] is 101%. Besides, the viability (% of control) in assay [7] stood at 99.8%.
In the case of `N[C@H](CSC(c1ccccc1)(c1ccccc1)c1ccccc1)C(=O)O`, the parasite growth, % of DMSO control in assay [3] is 10.7%. In assay [4], this compound had a parasite growth remaining, % of DMSO control (lower = more inhibition) of 86.8%. The compound also had a parasite growth, % of control (lower = inhibition) in [5] of 16.2%. In [9], this compound had a growth, % of control of 4.68%. Moreover, the cell viability, % of control (lower = more cytotoxic) in assay [6] was found to be 68.6%. Besides, in assay [7], the viability (% of control) amounted to 12%. The Potency result in [8] is “inactive”.
With `CS(=O)(=O)N(Cc1ccco1)CC(O)Cn1c2ccccc2c2ccccc21` (configuration not stated), the parasite growth, % of DMSO control in assay [3] was 34.3%. Moreover, the parasite growth remaining, % of DMSO control (lower = more inhibition) in [4] turned out to be 12.4%. For the same compound, the parasite growth, % of control (lower = inhibition) in [5] amounted to 58.2%. Also, the growth, % of control in assay [9] turned out to be 16.4%. Further, in [6], the cell viability, % of control (lower = more cytotoxic) came to 75.4%. The viability (% of control) in assay [7] came to 65.5%. Besides, the Potency result in assay [8] is “inactive”.
Compound `CC(C)C(=O)Oc1ccc(CO)cc1[C@H](CCN(C(C)C)C(C)C)c1ccccc1` showed a parasite growth, % of DMSO control in assay [3] of 37.9%. The compound also yielded a parasite growth remaining, % of DMSO control (lower = more inhibition) in assay [4] of 40.7%. Also, in assay [5], the parasite growth, % of control (lower = inhibition) was determined as 20.1%. This compound also had a growth, % of control in [9] of 45.5%. In addition, the cell viability, % of control (lower = more cytotoxic) in [6] came to 126%. Also, in assay [7], the viability (% of control) worked out at 102%. In [8], the Potency result is “inactive”.
Take `COc1ccc(-c2coc3cc(O)cc(O)c3c2=O)cc1`: in assay [3], the parasite growth, % of DMSO control was determined as 36.9%. The compound also returned a parasite growth remaining, % of DMSO control (lower = more inhibition) in assay [4] of 99.4%. This compound also returned a parasite growth, % of control (lower = inhibition) in assay [5] of 46.3%. The growth, % of control in assay [9] stood at 15.1%. Also, the cell viability, % of control (lower = more cytotoxic) in [6] was 308%. Also, the viability (% of control) in [7] stood at 86.9%. Further, in [8], the Potency entry was “inactive”.
On to `O=c1c(-c2ccc(O)cc2)coc2cc(OC3O[C@H](CO)[C@H](O)[C@H](O)[C@H]3O)cc(O)c12` (some centres not stated), for which the parasite growth, % of DMSO control in assay [3] was found to be 57%. In addition, in assay [4], the parasite growth remaining, % of DMSO control (lower = more inhibition) worked out at 88.8%. In [5], this compound yielded a parasite growth, % of control (lower = inhibition) of 65.7%. Moreover, the growth, % of control in [9] worked out at 54%. The cell viability, % of control (lower = more cytotoxic) in assay [6] turned out to be 74.8%. Also, the viability (% of control) in [7] was 37.3%.
Turning to `CC(C)(C)Cn1c(N)nc2ccc(-c3[nH]c(C(C)(C)C)nc3-c3ccc(F)cc3)nc21`, the parasite growth, % of DMSO control in assay [3] was 11%. This compound also showed a parasite growth remaining, % of DMSO control (lower = more inhibition) in assay [4] of 9.48%. Moreover, the parasite growth, % of control (lower = inhibition) in assay [5] came out at 16%. Moreover, the growth, % of control in assay [9] amounted to 4.94%. Besides, in assay [6], the cell viability, % of control (lower = more cytotoxic) was 207%. Besides, the viability (% of control) in [7] stood at 59.3%. The Potency entry in assay [8] is “inactive”.
In assay [3], `C[N+](C)(C)CC(=O)O` gave a parasite growth, % of DMSO control of 86.7%. In assay [4], this compound showed a parasite growth remaining, % of DMSO control (lower = more inhibition) of 96.1%. Also, the parasite growth, % of control (lower = inhibition) in [5] was found to be 93.5%. The growth, % of control in [9] was 85.2%. In assay [6], the cell viability, % of control (lower = more cytotoxic) came out at 178%. The viability (% of control) in [7] came to 114%. In [8], the Potency result was “inactive”.
In the case of `O=C1NC(=O)C(=Cc2ccc(-c3ccc(F)cc3)o2)S1`, the parasite growth, % of DMSO control in assay [3] stood at 75.2%. This compound had a parasite growth remaining, % of DMSO control (lower = more inhibition) in [4] of 93.7%. Moreover, in assay [5], the parasite growth, % of control (lower = inhibition) was 91.6%. The compound also returned a growth, % of control in assay [9] of 75.6%. Also, the cell viability, % of control (lower = more cytotoxic) in assay [6] is 57.7%. In [7], the viability (% of control) came to 95.6%.
Consider `Cc1nc(N)sc1-c1ccnc(Nc2ccc(N3CCOCC3)cc2)n1`, for which the activity, percent of control in assay [10] came out at 7.68%. In assay [11], the remaining proliferation (% of control), lower = more inhibition came to 10.5%. In assay [3], this compound showed a parasite growth, % of DMSO control of 6.44%. The compound further gave a parasite growth remaining, % of DMSO control (lower = more inhibition) in assay [4] of 9.15%. In addition, in [5], the parasite growth, % of control (lower = inhibition) was determined as 16.4%. Besides, in assay [6], the cell viability, % of control (lower = more cytotoxic) came to 33.6%. The viability (% of control) in assay [7] worked out at 6.5%. Also, the Potency result in assay [8] is “inactive”.
The compound `Clc1ccc(COC(Cn2ccnc2)c2ccc(Cl)cc2Cl)cc1` (configuration not stated) had a parasite growth, % of DMSO control in assay [3] of 5.45%. In assay [4], the parasite growth remaining, % of DMSO control (lower = more inhibition) amounted to 6.85%. The parasite growth, % of control (lower = inhibition) in assay [5] worked out at 9.72%. In assay [9], this compound gave a growth, % of control of 3.47%. For the same compound, the cell viability, % of control (lower = more cytotoxic) in assay [6] is 115%. Further, the viability (% of control) in assay [7] amounted to 70.1%.
